Among the test systems are HCT-15 colon; HT29 colon; SNB-75 CNS; SNB-19 CNS; U251 CNS; PC-3 prostate; SK-MEL-5 melanoma; UACC-62 melanoma; LOX IMVI melanoma; SK-MEL-28 melanoma; SK-MEL-2 melanoma; EKVX NSCLC; UO-31 renal; TK-10 renal; ACHN renal; CAKI-1 renal; A498 renal; CCRF-CEM leukemia; MOLT-4 leukemia; SN12C renal.
Common to all, as to assay: NCI-60 one-dose screen, 48 h (100 = growth as untreated, 0 = no growth, -100 = all killed)
Common to all, as to details: 10 µM

Molecules are shown by their SMILES. Compounds without any hit were thinned out: in the full panel of roughly 83,000, 20% have a hit.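 Testing used 96-well plates and a 48-hour single-concentration exposure. Example: -40 means 40% of the starting cells died.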 Unmarked numbers belong to inactive results. Calls of active or inactive are those of the source. The calls were made as follows: active = growth percent below 10; inactive = the rest.

For `C/C(=C\CSc1ccccc1C(=O)O)CCCC(C)CCCC(C)CCCC(C)C` (centres undefined), the growth is 21.5% with HCT-15 colon; 59.4% in the assay on HT29 colon; 114% with SNB-75 CNS; 80.4% in the assay with SNB-19 CNS; 46.8% in the assay with U251 CNS; 41% with PC-3 prostate. Further, the growth with SK-MEL-5 melanoma was 24.8%; in the assay with UACC-62 melanoma, 42.5%; in the assay on LOX IMVI melanoma, 26.3%; with SK-MEL-28 melanoma it was 71.5%; in the assay with SK-MEL-2 melanoma it was -12% (active); in the assay with EKVX NSCLC, 43.3%. Further, the growth with UO-31 renal is 49.5%; in the assay with TK-10 renal, 87.7%; with ACHN renal, 37.5%; with CAKI-1 renal, 45.1%; in the assay on A498 renal, 97.4%; with CCRF-CEM leukemia, 29.8%. The growth in the assay with MOLT-4 leukemia is 16.3%.
On to `COC[C@@H](CC(C)C)N=C1NC(=O)/C(=C/c2ccc3ncsc3c2)N1`, for which the growth with HCT-15 colon was 1.92% (active); with HT29 colon, -14.7% (active); with SNB-75 CNS, -4.85% (active); with SNB-19 CNS it was 11.5%; in the assay on U251 CNS it was 15.8%; in the assay with PC-3 prostate, 30.9%. Also, the growth with SK-MEL-5 melanoma was -12.1% (active); in the assay with UACC-62 melanoma it was 1.43% (active); in the assay with LOX IMVI melanoma it was 0.514% (active); in the assay on SK-MEL-28 melanoma, 0.97% (active); in the assay on SK-MEL-2 melanoma, -70.7% (active); in the assay on EKVX NSCLC it was 17.8%. The growth with SN12C renal was 13.6%; in the assay on UO-31 renal it was -12.7% (active); in the assay on TK-10 renal, 27.8%; in the assay on ACHN renal it was 6.22% (active); in the assay with CAKI-1 renal, 4.39% (active); with A498 renal, -7.78% (active). In addition, the growth in the assay with MOLT-4 leukemia is 11.1%.
Turning to `O=C(CS(=O)(=O)c1oc(-c2ccc(Cl)cc2)nc1S(=O)(=O)c1ccc(Cl)cc1)N1CCOCC1`, the growth was -53.6% (active) in the assay with HCT-15 colon; -48.9% (active) in the assay with HT29 colon; 54.7% in the assay on SNB-75 CNS; 86.2% with SNB-19 CNS; 35.9% with U251 CNS; 63.3% with PC-3 prostate. For the same compound, the growth is 77.6% in the assay on SK-MEL-5 melanoma; 56.7% in the assay on UACC-62 melanoma; -90.8% (active) in the assay on LOX IMVI melanoma; 35% in the assay with SK-MEL-28 melanoma; 83.9% in the assay on SK-MEL-2 melanoma; 55.3% with SN12C renal. For the same compound, the growth with UO-31 renal was -19.9% (active); in the assay on TK-10 renal it was 16.5%; with ACHN renal, -98.2% (active); in the assay with CAKI-1 renal, 30.9%; in the assay on A498 renal, 134%; in the assay with CCRF-CEM leukemia, -34.6% (active).
`CC(=O)c1cc(C(=O)N2c3ccccc3Sc3ccccc32)n2ccc(C)cc12`: the growth in the assay on HCT-15 colon was 10.5%; in the assay on HT29 colon it was 32.7%; in the assay with SNB-75 CNS, 83.1%; with SNB-19 CNS, 49.8%; with U251 CNS it was 36.1%; in the assay on PC-3 prostate, 28.3%. Also, the growth in the assay with SK-MEL-5 melanoma was -36.3% (active); in the assay on UACC-62 melanoma it was 23.8%; with LOX IMVI melanoma it was -40% (active); in the assay with SK-MEL-2 melanoma it was 72.5%; with EKVX NSCLC it was 53.1%; with SN12C renal, 42.3%. Moreover, the growth was 35.1% in the assay on UO-31 renal; 78.9% in the assay with TK-10 renal; 29.1% with ACHN renal; 35.3% in the assay on CAKI-1 renal; 85.4% with A498 renal; 24.8% in the assay with CCRF-CEM leukemia. Also, the growth in the assay with MOLT-4 leukemia is 22.6%.
For the compound `OCCCNc1oc(-c2ccccc2)nc1[P+](c1ccccc1)(c1ccccc1)c1ccccc1`, the growth in the assay with HCT-15 colon is 45.9%; in the assay with HT29 colon it was 6.51% (active); with SNB-75 CNS, -2.93% (active); in the assay on SNB-19 CNS it was 4.56% (active); with U251 CNS, 13.7%; in the assay on PC-3 prostate it was 9.56% (active). The growth was -100% (active) in the assay with SK-MEL-5 melanoma; -70.2% (active) in the assay on UACC-62 melanoma; -16.6% (active) with LOX IMVI melanoma; 7.68% (active) with SK-MEL-28 melanoma; -34.1% (active) in the assay on SK-MEL-2 melanoma; -0.273% (active) in the assay on SN12C renal. The growth in the assay with UO-31 renal was 69.8%; in the assay on TK-10 renal, 20.9%; in the assay on ACHN renal, 51%; in the assay with CAKI-1 renal, 58.6%; with A498 renal, 22.5%; in the assay on CCRF-CEM leukemia, 10.5%. Besides, the growth with MOLT-4 leukemia is 6.77% (active).
For the compound `COc1cc(Cn2c(C(F)(F)F)cc3c(Cl)ncnc32)ccn1`, the growth was -48.3% (active) in the assay with HCT-15 colon; 69.7% in the assay with HT29 colon; -60.9% (active) in the assay on SNB-75 CNS; -8.63% (active) with SNB-19 CNS; 12.7% in the assay on U251 CNS; 29.3% in the assay on PC-3 prostate. In addition, the growth in the assay on SK-MEL-5 melanoma is -20.4% (active); in the assay with UACC-62 melanoma it was 0.529% (active); in the assay with LOX IMVI melanoma, -100% (active); with SK-MEL-2 melanoma it was -81.7% (active); with EKVX NSCLC, 73%; in the assay on SN12C renal, 51.3%. Moreover, the growth is 68.3% with UO-31 renal; 97.1% in the assay with TK-10 renal; 74.8% with ACHN renal; -57.6% (active) in the assay on CAKI-1 renal; 103% in the assay on A498 renal; -14.3% (active) in the assay with CCRF-CEM leukemia.
Regarding `O=c1cc(-c2ccccc2)oc2cc(OCCCCNCc3ccccc3)cc(O)c12`, the growth in the assay on HCT-15 colon was -86.1% (active); with HT29 colon, -55.4% (active); in the assay on SNB-75 CNS it was 53.4%; in the assay with SNB-19 CNS, 67.2%; with U251 CNS, -64.7% (active); in the assay on PC-3 prostate, -8.47% (active). Also, the growth is -99.9% (active) with SK-MEL-5 melanoma; -68.7% (active) in the assay with UACC-62 melanoma; -99.9% (active) in the assay on LOX IMVI melanoma; -69.7% (active) in the assay on SK-MEL-28 melanoma; 53.1% in the assay with SK-MEL-2 melanoma; 37% with UO-31 renal. Moreover, the growth with TK-10 renal is 78.9%; with ACHN renal, 59.9%; in the assay with CAKI-1 renal, 25.7%; with A498 renal, 37.6%; in the assay on CCRF-CEM leukemia, 2.88% (active); in the assay on MOLT-4 leukemia, -0.919% (active).
For `Clc1cccc(N/N=C/c2c[nH]c3ccccc23)n1`, the growth with HCT-15 colon is 18.9%; in the assay on HT29 colon it was 30.4%; in the assay on SNB-75 CNS, 15.5%; with SNB-19 CNS, 43.2%; in the assay on U251 CNS, 34.7%; with PC-3 prostate it was 25.2%. Besides, the growth was 41.7% in the assay on SK-MEL-5 melanoma; 55.1% in the assay on UACC-62 melanoma; 17.9% in the assay with LOX IMVI melanoma; 79.8% with SK-MEL-28 melanoma; 73.3% in the assay on SK-MEL-2 melanoma; 16.8% with SN12C renal. In addition, the growth in the assay on UO-31 renal is 10.4%; in the assay on TK-10 renal, 71.7%; in the assay on ACHN renal it was 44.7%; in the assay with CAKI-1 renal, 35.5%; with A498 renal, 75.7%; in the assay on CCRF-CEM leukemia, 8.71% (active). In addition, the growth in the assay with MOLT-4 leukemia is 23.8%.

Values taken from PubChem BioAssay (NCI).
